Assay results reported in PubChem BioAssay AID1456 (Vanderbilt High Throughput Screening Facility, 2008).
The whole screen tested about 190,000 compounds, of which about 4,100 (2.2%) were called active.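 Rule for the calls: active = thallium flux slope and its plate-corrected score both differing from the plate sample mean at a set confidence after two filtering rounds, in either direction; inactive = the rest.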 What follows is part of a selection rich in actives, with near analogues and random picks from the rest.

The compounds below were run against Solute carrier family 12 member 5 (Homo sapiens) (UniProt Q9H2X9) (assay: modulation of human KCC2 ion transport – cell-based, HEK293 KCC2, FluoZin-2 fluorescence, MLSMR, primary screen (AID 1456;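 note: slope of fluorescence scaled to starting intensity during 10 to 20 s after thallium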)). Details: KCC2 cells, thallium flux FluoZin-2 fluorescence; at 10 µM.
Sequence of Solute carrier family 12 member 5 (Homo sapiens) (Q9H2X9 whole entry, looked up): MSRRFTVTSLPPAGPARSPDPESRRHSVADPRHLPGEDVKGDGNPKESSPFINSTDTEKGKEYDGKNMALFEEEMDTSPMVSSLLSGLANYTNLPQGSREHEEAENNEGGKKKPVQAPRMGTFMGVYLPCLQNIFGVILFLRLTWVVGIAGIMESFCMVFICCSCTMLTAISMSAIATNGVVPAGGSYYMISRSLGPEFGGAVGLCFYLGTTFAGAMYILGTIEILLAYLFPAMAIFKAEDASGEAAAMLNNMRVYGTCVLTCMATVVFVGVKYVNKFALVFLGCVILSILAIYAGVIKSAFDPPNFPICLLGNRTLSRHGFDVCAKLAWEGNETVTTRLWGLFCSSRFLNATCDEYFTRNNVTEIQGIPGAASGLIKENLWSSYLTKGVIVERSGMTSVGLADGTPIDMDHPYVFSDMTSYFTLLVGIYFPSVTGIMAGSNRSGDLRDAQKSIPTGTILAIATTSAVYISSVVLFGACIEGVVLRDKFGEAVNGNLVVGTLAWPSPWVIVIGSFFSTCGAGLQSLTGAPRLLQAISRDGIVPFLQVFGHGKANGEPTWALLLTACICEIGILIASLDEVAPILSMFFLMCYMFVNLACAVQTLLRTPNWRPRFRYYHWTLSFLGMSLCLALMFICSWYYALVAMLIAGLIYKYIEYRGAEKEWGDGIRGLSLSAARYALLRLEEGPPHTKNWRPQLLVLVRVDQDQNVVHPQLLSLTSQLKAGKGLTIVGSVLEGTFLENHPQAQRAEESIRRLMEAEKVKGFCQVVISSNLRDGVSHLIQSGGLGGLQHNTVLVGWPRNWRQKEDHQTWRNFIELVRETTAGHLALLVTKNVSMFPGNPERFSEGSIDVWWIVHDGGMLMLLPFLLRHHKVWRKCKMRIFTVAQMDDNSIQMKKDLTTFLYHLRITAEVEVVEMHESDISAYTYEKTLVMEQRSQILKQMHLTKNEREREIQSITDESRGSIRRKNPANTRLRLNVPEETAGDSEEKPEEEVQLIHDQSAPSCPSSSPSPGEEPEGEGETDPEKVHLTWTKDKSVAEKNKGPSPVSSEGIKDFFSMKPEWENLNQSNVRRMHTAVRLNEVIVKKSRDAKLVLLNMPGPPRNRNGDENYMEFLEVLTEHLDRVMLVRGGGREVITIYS

B-score of Tl+ flux slope (higher = more flux/activation; lower = inhibition), active:
CCCCn1c(=S)[nH]c2ncccc2c1=O 49.5
O=C(Nc1nc2c(F)cc(F)cc2s1)C1COc2ccccc2O1 (configuration not stated) 67.4
O=C(Cn1cnc2c(nnn2Cc2ccc(F)cc2)c1=O)NCc1ccc2c(c1)OCO2 -2.61
CCC(CC)NC(=O)CSc1nnc(-c2c[nH]c3ccccc23)o1 -3.08
O=C(COC(=O)c1ccc(Oc2ccccc2)cc1)Nc1nnc(-c2ccccc2)o1 42.1
CCn1c(=S)[nH]c2sc3c(c2c1=O)CCCCC3 75.1
FC(F)Oc1ccccc1NC(=S)Nc1cccc(Cl)c1Cl 6.89
COCCNc1nc(-n2nc(C)cc2C)nc2sc3c(c12)CCCC3 -4.01
O=C(Cn1c(-c2ccc(Cl)cc2)noc1=O)N1CCN(c2ccccc2F)CC1 -4.49
CN(C)CCn1c(=S)[nH]c2ccc(Cl)cc2c1=O 4.34
Cc1ccc(/C=N\n2c(-c3ccccc3)n[nH]c2=S)s1 5.99

B-score of Tl+ flux slope (higher = more flux/activation; lower = inhibition), inactive:
CCN1CCN(CC(=O)c2cc(OC)c(OC)c(OC)c2)CC1 0.89
CC(=O)Nc1ccc(OCC(=O)NCc2ccc(C)cc2)cc1 -0.00613
CC(CC(=O)N1CCN(c2ccccc2)CC1)c1ccccc1 (configuration not stated) -0.358
CCCCC(CC)CNC(=O)CCCCn1c(=O)[nH]c2ccsc2c1=O (configuration not stated) -0.707
O=C(NCC(c1cccs1)N1CCOCC1)c1cc(-c2ccccn2)nc2ccccc12 (configuration not stated) -0.17
Cc1cc(C)cc(NS(=O)(=O)c2ccc(F)cc2)c1 -0.00878
CCOc1ccc(-c2n[nH]c(=S)n2/N=C/c2cc3c(cc2[N+](=O)[O-])OCO3)cc1 0.939
CC(C)CC(=O)NC(=S)NNC(=O)c1cccc([N+](=O)[O-])c1 0.86
COC(=O)CSc1ncnc2c1cnn2-c1ccc(C)cc1C 0.528
Cc1nc(COc2cccc(Cl)c2)sc1C(=O)/C=C/N(C)C -0.976
Cc1cc(=O)[nH]c(SCC(N)=O)c1C#N 0.485
CSc1nc(-c2ccco2)nn1C(=O)c1ccccc1Cl -1.08
CCn1c(CN2C(=O)CSc3ccccc32)n[nH]c1=S 0.96
Cc1ccc(S(=O)(=O)N(C)CC(=O)OCC(=O)Nc2ccccc2)cc1 -1.25
CCC(C)NC(=O)CN(C1CCCCC1)S(C)(=O)=O (configuration not stated) 0.0328
O=C(CCc1n[nH]c(=O)[nH]c1=O)N/N=C/c1ccc(Br)o1 0.0262
Cc1cc(C)n(-c2nc(SCC(=O)N3CCCC3)c3c4c(sc3n2)CCCC4)n1 0.509
COc1cccc(CNC(=O)CCN2C(=S)NC(C)(C)CC2C)c1 (configuration not stated) -1.19
COC(=O)c1cc2occc2n1Cc1nc(-c2ccccc2C)oc1C 0.574
Cc1ccc(NS(=O)(=O)c2ccc(N/N=C/c3ccccc3OCC(=O)O)c([N+](=O)[O-])c2)c(C)c1 -0.087
COc1ccc(C(=O)Nc2cccc(S(C)(=O)=O)c2)cc1 -0.0335
O=C(c1cccc(C(=O)N2CCc3ccccc32)n1)N1CCc2ccccc21 0.134
NS(=O)(=O)c1ccc(NC2=CC(c3ccc(F)cc3)N(c3ccc(S(N)(=O)=O)cc3)C2=O)cc1 (configuration not stated) -4.18
Cc1ccc(Cl)c(OCC(=O)NN2CCN(C)CC2)c1 0.242
O=C(c1cn(-c2ccccc2)nc1-c1cc2ccccc2oc1=O)N1CCOCC1 -0.172
CC1CN(/C=C/C(=O)C(F)(F)F)CC(C)O1 (configuration not stated) 1.01
O=[N+]([O-])c1cc([N+](=O)[O-])c2cccnc2c1O -1.12
CCN(CC(=O)Nc1cccc(S(N)(=O)=O)c1)Cc1nc2ccccc2c(=O)[nH]1 1.06
COc1cc2c(cc1OC)C(/C=C/c1ccco1)=NCC2 -1.64
CC(C)Cc1nc(Cl)c(C#N)c2c1CCC2 -0.778
O=C(NC1(C(F)(F)F)NC(=O)N(C2CCCCC2)C1=O)c1ccco1 (configuration not stated) 0.89
Cc1ccc(C)c(SCc2nc3sc(C(=O)O)c(C)c3c(=O)[nH]2)c1 0.00809
O=C(CSc1nc2ccccc2s1)Nc1ccc(C(=O)O)cc1 0.381
C/C(Cc1ccccc1)=N\NC(=O)CNC(=O)c1ccccc1Cl -0.103
O=C(CN1CCN(c2ccc(Cl)cc2)CC1)NCc1cccs1 -1.03
COc1ccc2[nH]c(=O)c(CNc3ccc(C)c(C)c3)cc2c1 0.158
